Experimental findings from PubChem BioAssay (NCI) are described below.

The panel holds about 83,000 compounds, 20% with a hit somewhere; the sample as a whole holds those more often.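 Assay: single dose, 48 h. Readout: percent growth (0 = no net growth; negative = cell death). Active: <10.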 Unmarked numbers belong to inactive results. Active and inactive are the calls of the source.

The first assay has as its system NCI-H226 lung. The assay is described as follows: NCI-60 one-dose screen, 48 h (100 = growth as untreated, 0 = no growth, -100 = all killed). To be noted: 10 µM.
As to `O=C1CC(=O)N(C(=O)c2nn(-c3ccc(Cl)cc3)cc2O)N1`, the growth was 43.1%.
Still for that read-out and setting: for `COc1ccc2c(c1)C(=O)/C(=C/c1ncc([N+](=O)[O-])n1C)O2` the value was -24.6% (active); for `S=C1N(c2ccccc2)CN(C2CCCCC2)CN1c1ccccc1`, 98.7%; for `COc1cc2cc(Oc3ccc(NC(=O)c4ccc(Cl)c(C(F)(F)F)c4)cc3)c(C)nc2cc1OC`, 25.5%.
The same measure, in the same setting: the same measure for `O=C(N/N=C/c1c(Cl)cccc1Cl)c1ccccc1Nc1cccc(C(F)(F)F)c1`: 99.4%.
Consider `O=C1/C(=C/c2ccc([N+](=O)[O-])s2)Oc2cc(Cl)ccc21`, for which the growth is 81.2%.
The same measure, in the same setting: for `N#Cc1cnn(C(=O)c2nn(-c3ccc(Cl)cc3)cc2O)c1N` the value was 18.4%; for `O=C(CCC(C(=O)c1ccccc1)c1ccccc1)c1ccccc1` (stereo not given), 83.1%; for `O=C1c2c(c(=O)[nH]c3ccccc23)CCN1Cc1ccccc1`, 97.1%.
For the compound `Cc1ccc(C2NC(=S)N3C(c4ccc(C)cc4)NC(=S)N23)cc1` (stereo not given), the growth is 63.1%.
As for `COc1cc(-c2ccc(N=Nc3ccc4c(S(=O)(=O)O)ccc(N)c4c3O)c(OC)c2)ccc1N=Nc1ccc2c(S(=O)(=O)O)ccc(N)c2c1O`, the growth is 102%.
The same measure, in the same setting: for `c1ccc(/C(=N\Nc2ccc3ccccc3n2)c2ccccn2)cc1` the value was 3.53% (active); for `COc1ccc(C2CC(c3cc(OC)c(OC)c(OC)c3)=NN2)cc1` (stereo not given), 93.2%; for `CSc1nc2c(c(=O)n1C)CN(Cc1ccccc1)C(=O)CN2`, 96%.
For `COc1ccc(C(=O)c2cc3c(OC)c(OC)c(OC)cc3[nH]2)cc1`, the growth was 86.5%.
Same read-out and setting: the same measure for `COc1cc2c(Nc3ccc(-c4ccc(N)cc4)cc3)ncnc2c(OC)c1OC`: 78.6%.
The same measure, in the same setting: for `COc1ccc(N(C)c2ncnc3occ(C)c23)cc1` the value was 27.5%.
The same measure, in the same setting: for `O=C1/C=C/[C@@H](O)[C@@H]2C[C@@H](O)C[C@H]2/C=C/CCC[C@H](CCc2ccc(C(F)(F)F)cc2)O1` the value was 0.477% (active).
On to `COc1ccc2c(c1)C(=O)/C(=C/c1ccc([N+](=O)[O-])o1)O2`, for which the growth was -13.7% (active).
The same measure, in the same setting: the same measure for `Nc1ccc(CC[C@H]2CCC/C=C/[C@@H]3C[C@H](O)C[C@H]3[C@H](O)/C=C/C(=O)O2)cc1`: 5.2% (active); for `COc1ccc(/C=C2\CCCC3C2=Nc2ccccc2NC3c2ccc(OC)cc2)cc1` (stereo not given): 94.9%.
Take `NC1=NC(c2ccccc2)C2=C(N1)/C(=C/c1ccccc1)CCC2` (stereo not given): the growth was 109%.
On the same count and under the same terms, the same measure for `Cc1c2c(nn1C(=O)c1nn(-c3ccc(Cl)cc3)cc1O)-c1ccccc1CC2`: 22%; for `COc1nc2c(c(=O)n1C)CN(c1ccccc1)C(=O)C(C)N2` (stereo not given): 95.6%; for `COc1cccc2ccc(CC(O)(c3ccccc3)c3ccccc3)nc12`: 71.2%.
Take `CC(=O)Nc1ccc(S(=O)(=O)N/N=C(\C)c2ccc(C)cc2C)cc1`: the growth is 107%.
Same read-out and setting: for `O=C(CSc1nnc(-c2cccnc2SCc2ccccc2)o1)Nc1nc(Cl)cc(Cl)n1` the value was 83.7%; for `CCN(CC)c1ccc(/C=C2\SC(=O)C(Nc3nnc(-c4cccnc4SCc4ccccc4)o3)C2=O)cc1` (stereo not given), 20.1%; for `c1ccc(CSc2ncccc2-c2nnc(SCCN3CCOCC3)o2)cc1`, 114%.
As to `CC(=O)C1N=NCC1c1ccccc1` (stereo not given), the growth is 98%.
The same measure, in the same setting: the same measure for `CS(=O)(=O)c1nccc(-c2c(-c3cccc(OCc4ccc(F)cc4)c3)nc3sccn23)n1`: 55.5%; for `Cc1ccc(NC(=S)NNC(=S)Nc2ccc(C)cc2)cc1`: 94.7%.
Same read-out and setting: the same measure for `Nc1ncc(-c2cnn(C3CCNCC3)c2)cc1-c1nc2ccccc2o1`: 15.8%; for `O=C(CNc1nnc(-c2cccnc2SCc2ccccc2)s1)Nc1nc(Cl)cc(Cl)n1`: 107%.
Same read-out and setting: for `CS(=O)(=O)c1nccc(-c2c(-c3cccc(OCCc4ccccc4)c3)nc3sccn23)n1` the value was 81.4%; for `NC1=NC(c2ccc(Cl)cc2)C2=C(N1)/C(=C/c1ccc(Cl)cc1)CCC2` (stereo not given), 109%; for `COc1cc2cc(Oc3ccc(NC(=O)c4cccc(C(F)(F)F)c4)cc3)c(C)nc2cc1OC`, 48.1%.
With `COc1cc2cc(Oc3ccc(NC(=O)c4ccccc4)cc3)c(C)nc2cc1OC`, the growth was 9.16% (active).
On the same count and under the same terms, the same measure for `COc1ccc(Nc2cnc3cc(NS(=O)(=O)c4ccc(C)cc4)ccc3n2)cc1`: 94%.
The same measure, in the same setting: for `CCOC(=O)c1cc(C(=O)c2cc(OC)c(OC)c(OC)c2)n2ncc3ccccc3c12` the value was 95.1%.

The test system of the next assay is HOP-62 NSCLC. The description is as above. The following applies: 10 µM.
For `O=C1CC(=O)N(C(=O)c2nn(-c3ccc(Cl)cc3)cc2O)N1`, the growth is 38.8%.
On to `COc1ccc2c(c1)C(=O)/C(=C/c1ncc([N+](=O)[O-])n1C)O2`, for which the growth is -27% (active).
The same measure, in the same setting: the same measure for `S=C1N(c2ccccc2)CN(C2CCCCC2)CN1c1ccccc1`: 99.9%; for `COc1cc2cc(Oc3ccc(NC(=O)c4ccc(Cl)c(C(F)(F)F)c4)cc3)c(C)nc2cc1OC`: 73.1%; for `O=C(N/N=C/c1c(Cl)cccc1Cl)c1ccccc1Nc1cccc(C(F)(F)F)c1`: 111%.
The same measure, in the same setting: for `O=C1/C(=C/c2ccc([N+](=O)[O-])s2)Oc2cc(Cl)ccc21` the value was 31.6%; for `N#Cc1cnn(C(=O)c2nn(-c3ccc(Cl)cc3)cc2O)c1N`, 19.2%.
The same measure, in the same setting: for `O=C(CCC(C(=O)c1ccccc1)c1ccccc1)c1ccccc1` (stereo not given) the value was 76.8%.
Take `O=C1c2c(c(=O)[nH]c3ccccc23)CCN1Cc1ccccc1`: the growth is 92.7%.
The same measure, in the same setting: for `Cc1ccc(C2NC(=S)N3C(c4ccc(C)cc4)NC(=S)N23)cc1` (stereo not given) the value was -45.6% (active).
Same read-out and setting: for `COc1cc(-c2ccc(N=Nc3ccc4c(S(=O)(=O)O)ccc(N)c4c3O)c(OC)c2)ccc1N=Nc1ccc2c(S(=O)(=O)O)ccc(N)c2c1O` the value was 85.9%; for `c1ccc(/C(=N\Nc2ccc3ccccc3n2)c2ccccn2)cc1`, 5.49% (active); for `COc1ccc(C2CC(c3cc(OC)c(OC)c(OC)c3)=NN2)cc1` (stereo not given), 98.1%.
Turning to `CSc1nc2c(c(=O)n1C)CN(Cc1ccccc1)C(=O)CN2`, the growth was 82.7%.
Still for that read-out and setting: the same measure for `COc1ccc(C(=O)c2cc3c(OC)c(OC)c(OC)cc3[nH]2)cc1`: 77.8%.
On the same count and under the same terms, the same measure for `COc1cc2c(Nc3ccc(-c4ccc(N)cc4)cc3)ncnc2c(OC)c1OC`: 85.9%.
Still for that read-out and setting: the same measure for `COc1ccc(N(C)c2ncnc3occ(C)c23)cc1`: 34.6%.
As to `O=C1/C=C/[C@@H](O)[C@@H]2C[C@@H](O)C[C@H]2/C=C/CCC[C@H](CCc2ccc(C(F)(F)F)cc2)O1`, the growth is -4.15% (active).
Same read-out and setting: the same measure for `COc1ccc2c(c1)C(=O)/C(=C/c1ccc([N+](=O)[O-])o1)O2`: -45.3% (active).
Regarding `Nc1ccc(CC[C@H]2CCC/C=C/[C@@H]3C[C@H](O)C[C@H]3[C@H](O)/C=C/C(=O)O2)cc1`, the growth is 14.2%.
On to `COc1ccc(/C=C2\CCCC3C2=Nc2ccccc2NC3c2ccc(OC)cc2)cc1` (stereo not given), for which the growth was 128%.
The same measure, in the same setting: for `NC1=NC(c2ccccc2)C2=C(N1)/C(=C/c1ccccc1)CCC2` (stereo not given) the value was 114%; for `Cc1c2c(nn1C(=O)c1nn(-c3ccc(Cl)cc3)cc1O)-c1ccccc1CC2`, 23.7%; for `COc1nc2c(c(=O)n1C)CN(c1ccccc1)C(=O)C(C)N2` (stereo not given), 88.1%.
Same read-out and setting: the same measure for `COc1cccc2ccc(CC(O)(c3ccccc3)c3ccccc3)nc12`: 86.8%.
Same read-out and setting: for `CC(=O)Nc1ccc(S(=O)(=O)N/N=C(\C)c2ccc(C)cc2C)cc1` the value was 100%; for `O=C(CSc1nnc(-c2cccnc2SCc2ccccc2)o1)Nc1nc(Cl)cc(Cl)n1`, 90.6%; for `CCN(CC)c1ccc(/C=C2\SC(=O)C(Nc3nnc(-c4cccnc4SCc4ccccc4)o3)C2=O)cc1` (stereo not given), 30.5%.
With `c1ccc(CSc2ncccc2-c2nnc(SCCN3CCOCC3)o2)cc1`, the growth is 116%.
The same measure, in the same setting: for `CC(=O)C1N=NCC1c1ccccc1` (stereo not given) the value was 112%.
Same read-out and setting: the same measure for `CS(=O)(=O)c1nccc(-c2c(-c3cccc(OCc4ccc(F)cc4)c3)nc3sccn23)n1`: 90.1%.
Turning to `Cc1ccc(NC(=S)NNC(=S)Nc2ccc(C)cc2)cc1`, the growth is 45.2%.
On the same count and under the same terms, the same measure for `Nc1ncc(-c2cnn(C3CCNCC3)c2)cc1-c1nc2ccccc2o1`: 24.3%; for `O=C(CNc1nnc(-c2cccnc2SCc2ccccc2)s1)Nc1nc(Cl)cc(Cl)n1`: 95.4%.
Same read-out and setting: for `CS(=O)(=O)c1nccc(-c2c(-c3cccc(OCCc4ccccc4)c3)nc3sccn23)n1` the value was 93%.
With `NC1=NC(c2ccc(Cl)cc2)C2=C(N1)/C(=C/c1ccc(Cl)cc1)CCC2` (stereo not given), the growth is 140%.
As for `COc1cc2cc(Oc3ccc(NC(=O)c4cccc(C(F)(F)F)c4)cc3)c(C)nc2cc1OC`, the growth is 87.1%.
In the case of `COc1cc2cc(Oc3ccc(NC(=O)c4ccccc4)cc3)c(C)nc2cc1OC`, the growth was 43.8%.
The same measure, in the same setting: for `COc1ccc(Nc2cnc3cc(NS(=O)(=O)c4ccc(C)cc4)ccc3n2)cc1` the value was 79%; for `CCOC(=O)c1cc(C(=O)c2cc(OC)c(OC)c(OC)c2)n2ncc3ccccc3c12`, 89.5%.
